Bioassay records deposited in PubChem BioAssay by National Center for Advancing Translational Sciences (NCATS).
Compounds with a hit are over-represented: about 0.9% of the library has one in this group of screens.
RXFP1 ag = RXFP1 (human) receptor agonism | AID 2676 | HEK293T-RXFP1 cAMP TR-FRET, 30 min; response scale: percent of porcine relaxin response, buffer zero | Q9HBX9 | hit rate 0.3% among 370,000 | Potency, µM (doses to about 57.5 µM), inactives show at the top dose activation, hits mostly activators; active = well fitted activation curve with a large enough effect; inconclusive = small, poorly fitted or top-dose-only effect; note: potency is the fitted concentration of half-maximal effect; % is set by controls: 0 for no effect and ±100 for the full control effect; nearly all actives have a fitted effect of over 60% in size
Target sequence (Q9HBX9 whole entry, looked up): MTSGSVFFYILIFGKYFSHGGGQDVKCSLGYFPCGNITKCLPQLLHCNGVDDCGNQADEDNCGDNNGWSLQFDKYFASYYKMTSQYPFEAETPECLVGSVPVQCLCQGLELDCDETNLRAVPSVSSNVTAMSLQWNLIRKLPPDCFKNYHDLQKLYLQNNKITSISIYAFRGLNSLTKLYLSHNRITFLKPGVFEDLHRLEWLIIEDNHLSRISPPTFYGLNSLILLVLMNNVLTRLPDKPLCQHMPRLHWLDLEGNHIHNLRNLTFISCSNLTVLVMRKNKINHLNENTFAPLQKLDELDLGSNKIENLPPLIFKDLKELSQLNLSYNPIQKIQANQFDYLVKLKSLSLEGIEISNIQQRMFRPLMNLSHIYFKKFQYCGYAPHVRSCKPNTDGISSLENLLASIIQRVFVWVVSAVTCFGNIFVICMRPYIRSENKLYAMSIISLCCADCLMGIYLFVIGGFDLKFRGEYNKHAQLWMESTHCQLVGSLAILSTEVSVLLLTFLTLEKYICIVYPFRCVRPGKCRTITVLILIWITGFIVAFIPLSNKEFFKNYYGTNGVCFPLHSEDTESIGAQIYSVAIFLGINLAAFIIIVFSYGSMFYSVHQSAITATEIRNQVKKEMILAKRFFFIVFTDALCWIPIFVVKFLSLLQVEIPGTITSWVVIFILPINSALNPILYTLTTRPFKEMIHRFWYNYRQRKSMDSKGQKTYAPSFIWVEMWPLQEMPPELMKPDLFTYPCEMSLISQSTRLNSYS
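HEK293 cells stably expressing RXFP1, treated 30 min at 37C with compounds plus PDE4 inhibitor Ro 20174; cAMP measured by HTRF TR-FRET. Normalized to buffer and 29 nM porcine relaxin; EC50 by Hill fit.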
gsp ag = agonists of gsp mutant (McCune-Albright syndrome) | gsp mutant cells, cAMP HTRF, 30 min | Potency, µM (highest dose often 76.9 µM), for the others: top-dose activation (cAMP increase), hits mostly activators | hit rate 0.13% among 340,000 | AID 624287; active = well fitted activation curve with a large enough effect; inconclusive = small, poorly fitted or top-dose-only effect, or another doubt; inactive = no such curve, though single readings can be large or run the other way; cell line not stated here;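 note: phosphodiesterase inhibitor Ro 20-1724 added with compounds to block cAMP breakdown; potency is the fitted concentration of half-maximal effect; nearly all actives have a fitted effect of over 60% in size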
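Cells stably selected in G418 were plated at 2000/well, grown 16-24 hr, then given compounds in DMSO with the PDE inhibitor […] (300 uM solution added) for 30 min at 37C; cAMP was read by HTRF.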
gsp antag = gsp mutant antagonism. gsp-mutant cells, cAMP HTRF, 30 min. Potency, µM (top dose mostly 76.9 µM), for inactives: at the highest dose activity change, negative = inhibition, actives largely listed as inhibitors. hit rate 0.4% among 340,000. AID 624288; calls by dose curve; cell line not stated here;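 note: intracellular cAMP measured with PDE inhibitor Ro 20-1724 present during compound exposure; potency is the fitted concentration of half-maximal effect; % is set by controls: 0 for no effect and ±100 for the full control effect; nearly all actives have a fitted effect of over 65% in size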
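Cells in G418 medium, seeded 16-24 h, 37C; buffer exchange to DPBS + 1 mM CaCl2, 0.5 mM MgCl2, 0.05% BSA; cpds in DMSO + […] (300 uM stock), 30 min 37C; HTRF cAMP detection.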
RXFP1 antagonist = antagonists of human relaxin receptor RXFP1; activity change, negative = inhibition, % at 57.5 µM; Q9HBX9; HEK293-RXFP1, relaxin-stimulated cAMP HTRF, 30 min; hits give low values; hit rate 0.59% among 350,000; AID 1259400;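 active = activity change of -60% or lower, but not beyond a set lower limit; inconclusive = change between -60% and -40%, or beyond the set limit; inactive = change above -40%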; note: % is set by controls: 0 for no effect and ±100 for the full control effect
Numbers without * were called inactive; ? = inconclusive; · = no result given; ! = not active in a repeat; [ ] = dose if it differs, or a comment.

SMILES	RXFP1 ag	gsp ag	gsp antag	RXFP1 antagonist
CC(c1ccccc1)N1C(=O)c2ccc(C(=O)Nc3ccccc3C(=O)O)cc2C1=O (stereo unspecified)	2%	-1%	16µM*	-74*
O=C(NCCc1ccccc1)c1ccc2c(c1)N(Cc1ccc(Cl)cc1)C(=O)CS2	-1%	·	·	·
O=C(NCCS(=O)(=O)N1CCN(c2ccc(F)cc2)CC1)c1cc(=O)c2ccccc2o1	2%	·	·	-3
O=C(CCN1C(=O)c2cccc3cccc(c23)C1=O)N1CCOCC1	11%	16%[15.4 µM]	-8%	-2
Cc1cc(NC(=S)N(Cc2cccc(Br)c2)CC2CCC(C(=O)O)CC2)ccc1Cl (stereo unspecified)	0%	6%	28µM*	-2
COc1cc(C(=O)Nc2sc3c(c2C#N)CCN(C(C)=O)C3)cc(OC)c1OC	17%	10µM*	0%	·
O=C(Nc1ccccc1)c1cnc(N2CCCCC2)c2ccccc12	6%	·	·	-68*
CCc1cc2c(=O)n(-c3ccccc3)c(SCC(N)=O)nc2s1	0%	6%	7.1µM*	-11
CCN(C(=O)CSc1nc2ccccc2n1Cc1ccccc1C#N)c1ccccc1	0%	·	·	·
Cc1ccccc1S(=O)(=O)Cc1ccc(C(=O)NC2CCCCCC2)o1	-4%	-59%	-8%	37
Cn1c(=O)oc2cc(S(=O)(=O)N3CCC(C(=O)N4CCN(c5ccc(Cl)cc5)CC4)CC3)ccc21	3%	·	·	·
Cc1nnc2c3ccccc3c(Cl)nn12	?	25µM*	5%	0
Cc1cccc(C(=O)Nc2nnc(S(=O)(=O)N(C)Cc3ccco3)s2)c1	14µM*!	38%	-9%	3
O=C(Cc1c(F)c(F)c(F)c(F)c1F)Nc1nc(-c2ccccc2)cs1	10%	-6%[15.4 µM]	-11%	-65*
CCOC(=O)C(=O)CCCCCCl	·	·	·	3
C[C@H]1C[C@H]2[C@@H]3CCC4=CC(=O)C=C[C@]4(C)[C@@]3(Cl)[C@@H](O)C[C@]2(C)[C@@]1(O)C(=O)CO	2%	·	-8%	-70*
Cc1ccccc1-c1cc(C(=O)Nc2sc(C(=O)OC(C)C)c(C)c2C#N)c2ccccc2n1	1%	-28%	11µM*	-65*
COC(c1ccccc1)(c1ccccc1)[C@H](Oc1nc(C)cc(C)n1)C(=O)O	·	·	·	-16
O=C(Nc1cccc(-c2nc3ccccc3s2)c1)c1cccs1	0%	1%[15.4 µM]	22µM*	-2
CCN1CCN(CCCNC(=O)Cn2c(-c3cccs3)cc3cc(F)ccc32)CC1	0%	·	·	-8
O=C(O)CSc1ccnc2cc(Cl)ccc12	13µM*	20%[15.4 µM]	21%	20
N#Cc1c(N)nc2c3c(sc(=N)c2c1N)NC(=O)CC3c1ccccc1 (stereo unspecified)	28µM*	31%	6%	4
CC(C)CC(=O)NC(=S)Nc1ccccc1F	1%	-18%	11%	-11
CC(=O)Nc1ccc(N2CCCCC2)c(C(=O)Nc2cccc(C)c2)c1	1%	17%	-15%	7
CCOC(=O)N1CCN(C(=O)c2cc3cc(F)ccc3[nH]2)CC1	1%	-7%[15.4 µM]	5%	-1
SMILES	RXFP1 ag	gsp ag	gsp antag	RXFP1 antagonist
Cc1cccc(-c2nc(CSCC(=O)N3CCN(c4cccc(C)c4C)CC3)c(C)o2)c1	-1%	·	·	-14
Cn1c(=O)c([N+](=O)[O-])c(-n2ccnc2)c2ccccc21	2%	-4%[15.4 µM]	?	-110*
COc1cccc(N2CCN(c3cnc4ccccc4n3)CC2)c1	-2%	15%[15.4 µM]	45µM*	-20
CCOC(=O)c1cnc2ccc(OC)cc2c1NCc1ccccc1	0%	?	-28%	·
CCOC(=O)c1c(-c2ccccc2)oc2ccc(OCC(O)CNCCN(C)C)cc12 (stereo unspecified)	0%	8%[15.4 µM]	13%	-100*
COc1cc2ccccc2cc1C(=O)Nc1ccc(Cc2ccncc2)cc1	1%	-4%	35µM*	-15
O=C(O)c1ccccc1NC(=O)c1cc2ccccc2oc1=O	4%	?	32µM*	-14
CCOCCCNC(=O)C(c1ccc(OC)cc1)N(Cc1cccs1)C(=O)c1ccc(NC(C)=O)cc1 (stereo unspecified)	-1%	·	·	-18
CN1N=C2c3ccccc3CCC2C1c1ccc(F)cc1 (stereo unspecified)	-4%	-10%[15.4 µM]	-2%	-3
Cc1cc(C)n(-c2nnc(Cl)c3ccccc23)n1	-2%	-44%	-17%	1
CN(C(=O)c1ccc2c(=O)n3c(nc2c1)CCCCC3)c1ccccc1F	3%	-30%	0%	35
O=[N+]([O-])c1ccc(CSc2nnc3ccccn23)cc1	17%	18µM*	1%	-1
CCOC(=O)c1c(-c2ccccc2)oc2ccc(OCC)cc12	2%	9%	-9%	-13
CCc1cc(/C(Cc2ccccn2)=N\O)c(O)cc1O	-2%	13%	35µM*	0
CN1Cc2cc(C(=O)N3CCC(C4CCNCC4)CC3)ccc2N[C@@H](CC(=O)O)C1=O	·	·	·	-13
COc1ccc(NC(=O)c2ncn(-c3ccccc3)n2)cc1Cl	0%	·	·	-5
Cc1ccc(CNC(=O)CSc2ncc3c(n2)-c2ccc(Cl)cc2N(Cc2ccccc2)S3(=O)=O)cc1	28µM*	·	·	·
COc1ccc(S(=O)(=O)N(CC(=O)NCc2cccnc2)Cc2ccccc2)cc1	0%	1%[15.4 µM]	11µM*	-3
COc1ccccc1NC(=O)c1cc2ccc3cccnc3c2[nH]1	0%	·	·	-71*
CCOC(=O)N1CCN(c2ncnc3nc[nH]c23)CC1	7%	20µM*	-1%	·
CCc1ccc(Nc2cc(C)nc3nc(Cc4ccc(Cl)cc4)nn23)cc1	-1%	·	·	·
O=C(C1CC1)N1N=C(c2cccc(Br)c2)CC1(O)C(F)(F)F (stereo unspecified)	2%	-26%[15.4 µM]	1%	-35
CCOC(=O)N1CCC(Nc2ccc(Cl)cc2N)CC1	·	·	·	-22
COc1ccccc1Nc1c2c(nc3ccc(NC(=O)c4ccccc4F)cc13)CCCC2	2%	·	·	-66*
Nc1c(N(Cc2ccco2)C(=O)COc2ccccc2)c(=O)[nH]c(=O)n1Cc1ccccc1	0%	-36%	0%	3
SMILES	RXFP1 ag	gsp ag	gsp antag	RXFP1 antagonist
O=C(Cn1ncc2c(Cl)cccc21)NCc1cccc(Cl)c1	0%	·	·	-3
CC(C)Cc1ccc(C(C)CC2=CCC(CN(C)C)C2=O)cc1 (stereo unspecified)	·	10%	-7%	-83*
O=C(C1CC1)N1N=C(c2ccncc2)CC1(O)C(F)(F)F (stereo unspecified)	0%	-20%	-1%	-62*
C=C(C)C(=O)OCC(O)CO (stereo unspecified)	·	·	·	10
CCC(Sc1nnc(C)n2c1cc1sccc12)C(=O)Nc1ccccc1F (stereo unspecified)	16%	·	·	6
Cc1onc(-c2ccc(Cl)cc2Cl)c1-c1csc(N/N=C/c2ccccc2Cl)n1	0%	5%	-6%	-69*
